A short description of assay [1]: galactose survival enhancers in mitochondrial complex I cybrids – cell-based, galactose medium, ATP luminescence, primary screen (AID 1645843;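 active = z-score of at least 1.8 in each of two replicates, scored against plate mean and spread of sample wells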;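 also: positive z means more ATP and so rescue of galactose-driven cybrid death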). The following applies: complex I mutant cybrid cells, 72 h, stronger effect = higher value.
Assay [2] is described as follows: growth inhibition, single agent or in combination, cell-based, chromothripsis tumors, cisplatin or BGB combos (AID 1671449).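 Also: cells exposed for 96 hours; 0% = vehicle DMSO and 100% = killing by high DMSO.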 The following applies: LFS_MB_P medulloblastoma cells.
Assay [3] can be described thus: growth inhibition, single agent and combos, cell-based, chromothripsis tumors, cisplatin or BGB combos (AID 1671450).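 Also: cells exposed to compound for four days; 0% = vehicle DMSO and 100% = cell killing by high DMSO.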 The following applies: HDN33 neuroblastoma cells, stronger effect = higher value.
Assay [4] is described as follows: growth inhibition, single agents and combos, ICB984, cell-based, cisplatin or BGB combos, synergistic combos for chromothripsis tumors (AID 1671451; call rule not given here;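 also: cells exposed for 96 hours before readout; 0% = vehicle DMSO and 100% = killing by high DMSO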). Conditions: ICB984 medulloblastoma cells, drug combinations, stronger effect = higher value.
The nature of assay [5]: growth inhibition, single agents and combos, LFS_MB_1R, cell-based, cisplatin or BGB combos, synergistic combos for chromothripsis tumors (AID 1671452).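 Also: cells exposed for 96 hours before readout.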 The following applies: LFS_MB_1R medulloblastoma cells, stronger effect = higher value.
The nature of assay [6]: growth inhibition, single agents and combos, HTB85, cell-based, BGB or cisplatin IC20 combos, synergistic combos for chromothripsis tumors (AID 1671453).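 Also: cells exposed for 96 hours before readout; 0% = vehicle DMSO and 100% = high DMSO killing control.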 Conditions: HTB85 osteosarcoma cells, drug combinations, stronger effect = higher value.
Assay [7] is described as follows: growth inhibition, single agents and combos, CRL2098, cell-based, BGB or cisplatin IC20 combos, synergistic combos for chromothripsis tumors (AID 1671454).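 Also: cells exposed for 96 h before readout; 0% = vehicle DMSO and 100% = killing by high DMSO.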 Conditions: CRL2098 osteosarcoma cells, drug combinations, stronger effect = higher value.
Assay [8] is described as follows: growth inhibition, single agents and combos, HD-MB03, cell-based, BGB or cisplatin IC20 combos, synergistic combos for chromothripsis tumors (AID 1671455; in the data active = inhibition above about 83%;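 also: 0% = vehicle DMSO and 100% = high DMSO as cytotoxic control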). Conditions: HD-MB03 medulloblastoma cells, stronger effect = higher value.
Assay [9] is described as follows: growth inhibition, single agents and combos, UWB1.289, cell-based, BGB or cisplatin combos, synergistic combos for chromothripsis tumors (AID 1671456).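 Also: cells exposed to compound for four days; 0% = vehicle DMSO and 100% = killing by high DMSO.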 Conditions: UWB1.289 ovarian carcinoma cells, stronger effect = higher value.
Assay [10] in a line: growth inhibition, single agents and combos, LFS_MB_2R, cell-based, cisplatin combos, synergistic combos for chromothripsis tumors (AID 1671457).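 Also: cells exposed to compound for four days before readout.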 The following applies: LFS_MB_2R medulloblastoma cells, stronger effect = higher value.
Assay [11] is described as follows: growth inhibition, MDA-MB-436, cell-based, BGB or cisplatin combos, synergistic combos for chromothripsis tumors (AID 1671458; call rule not given here;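 also: cells exposed for 96 hours; 0% = vehicle DMSO and 100% = killing by high DMSO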). The following applies: MDA-MB-436 breast carcinoma growth inhibition, drug combinations, stronger effect = higher value.
Assay [12] is described as follows: UWB1.289_BRCA1 ovarian cancer growth, cell-based, BGB or cisplatin combinations (AID 1671459). Conditions: UWB1.289 BRCA1 ovarian carcinoma, drug combinations, stronger effect = higher value.
The nature of assay [13]: drug combination toxicity in non-malignant astrocytes – cell-based, BGB or cisplatin IC20 combos, cytotoxicity control for chromothriptic childhood tumor combination screen (AID 1671460).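 Also: cells exposed to compounds for 96 hours before viability readout; 0% = vehicle and 100% = killing control.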 The following applies: Human astrocytes, viability inhibition, drug combinations, at 0.5 µM, stronger effect = higher value.
Assay [14] can be described thus: BT084 cell growth, single and combined drugs, ICGC_MB145, cisplatin and BGB IC40 combos (AID 1671461).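 Also: cells exposed to drugs for 96 hours; 0% = vehicle DMSO and 100% = high DMSO full killing control.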 The following applies: BT084 medulloblastoma cells, drug combinations, stronger effect = higher value.
The nature of assay [15]: RCMB18 cell growth, single agent and combined, cisplatin and BGB IC40 combos (AID 1671462).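 Also: cells exposed to compound for four days.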 Conditions: RCMB18 medulloblastoma cells, stronger effect = higher value.
The nature of assay [16]: CRL1545 cell growth, single agent and combined, cisplatin and BGB IC20 combos (AID 1671464).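 Also: cells exposed to compound for 96 hours before readout; 0% = vehicle DMSO and 100% = high DMSO killing control.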 The following applies: CRL1545 osteosarcoma cells, stronger effect = higher value.
[17] abbreviates: measured here: combination with BGB IC40, at 0.05 µM.
Where [18] appears, read: measured here: with BGB IC20 combination, at 0.5 µM.
[19] abbreviates: measured here: with cisplatin IC20 combination, at 0.5 µM.
[20] abbreviates: measured here: combination with cisplatin, at 0.5 µM.
The mark [21] stands for this setting: measured here: combination with cisplatin, at 5 µM.

The text below walks through data of PubChem BioAssay.

Where “and” joins values, the source holds several entries; their conditions need not be identical. Identical values can stand only once. Calls of active or inactive are those of the source. Rule as the data show it, unless noted: active = inhibition above about 80%; inactive = the rest.

Turning to `Cc1nn(C)cc1-c1ccnc(N2CCN(Cc3ccc(F)cc3)C(=O)C2)n1`, the z-score in assay [1] is 0.865 (inactive).
Take `Nc1nc(F)nc2c1ncn2C1OC(CO)C(O)C1O` (stereo not given): the inhibition in assay [2] (at 0.5 µM, stronger effect = higher value) was -23.4% (inactive) and 5.5% (inactive); in [2] (measured here: combination with BGB IC20, at 0.005 µM), -13.1% and 10.2%; in [2] (measured here: combination with BGB IC40, at 0.005 µM), -4.16% and 17.3%; in assay [2] (setting [17]), -14.8% and 4.66%; in [2] (measured here: combination with cisplatin, at 0.5 µM, stronger effect = higher value), -27.4% and 14.8%; in [2] (measured here: combination with cisplatin, at 5 µM, stronger effect = higher value), 85.8% and 94.5%. The inhibition is 27.6% and 14.7% in [3] (BGB combo, at 5 µM); -7.43% (inactive) and -36.4% (inactive) in assay [3] (at 0.5 µM); 20.8% and 7.89% in [3] (cisplatin combo, at 5 µM); 3.36% and -26.3% in assay [3] (setting [18]); -16.4% and -54.5% in assay [3] (setting [19]); 45.6% and 12.3% in assay [3] (single agent, at 5 µM). Besides, the inhibition in assay [4] (BGB IC20 combo, at 0.005 µM) was 20.7% and -6.33%; in [4] (BGB IC40 combo, at 0.005 µM), -14.7% and -39.6%; in assay [4] (BGB IC40 combo, at 0.05 µM) it was 0.533% and 4.89%; in [4] (at 0.5 µM), -14.3% (inactive) and -20.5% (inactive); in assay [4] (cisplatin combo, at 0.05 µM), -3.04% and 2.23%; in assay [4] (cisplatin combo, at 0.5 µM), -8.41% and -26.1%. Further, the inhibition was -23% and -33% in assay [4] (cisplatin combo, at 5 µM); -7.66% and -8.57% in assay [4] (measured here: 5 uM single agent, at 5 µM); -2.13% (inactive) and -19.9% (inactive) in [5] (at 0.5 µM); 3.73% and -32% in [5] (setting [17]); 9.09% and -1.53% in [5] (setting [20]); 76.5% and 57.3% in [5] (setting [21]). The inhibition in assay [6] (at 0.5 µM) is 3.43% (inactive) and -25.3% (inactive); in assay [6] (measured here: with BGB IC20, at 0.5 µM), -0.749% and -38.9%; in assay [6] (measured here: with BGB IC20, at 5 µM), 44.9% and 11%; in assay [6] (measured here: with cisplatin IC20, at 0.5 µM) it was 2.7% and -32%; in [6] (measured here: with cisplatin IC20, at 5 µM), 37% and 41.2%; in assay [6] (single agent, at 5 µM), 58.5% and 39.5%. The inhibition was 94% (active) and 94.9% (active) in assay [7] (at 0.5 µM); 94.8% and 95% in assay [7] (measured here: combination with BGB at IC20, at 0.5 µM); 91.9% and 95.1% in [7] (measured here: combination with cisplatin at IC20, at 0.5 µM); 5.8% (inactive) and 2.84% (inactive) in assay [8] (at 0.5 µM); 3.8% and -3.69% in assay [8] (measured here: combo with BGB at IC20, at 0.5 µM); 2.93% and 14.9% in assay [8] (measured here: combo with cisplatin at IC20, at 0.5 µM). The inhibition in assay [9] (at 0.5 µM) is 2.58% (inactive) and -11.8% (inactive); in assay [9] (measured here: inhibition with BGB combination, at 0.05 µM), -5.13% and -19.7%; in assay [9] (measured here: inhibition with cisplatin combination, at 0.05 µM), -18.9% and -14.7%; in assay [10] (at 0.5 µM) it was 12% (inactive) and -3.14% (inactive); in assay [10] (setting [20]) it was 3.75% and 4.65%; in [10] (setting [21]), 69.4% and 48.7%. The inhibition in assay [11] (at 0.5 µM) is 2.72% (inactive) and -8.67% (inactive); in assay [11] (measured here: BGB combination, at 0.5 µM), 0.63% and 6.32%; in [11] (measured here: BGB combination, at 5 µM) it was 12.4%; in [11] (measured here: cisplatin combination, at 0.5 µM), -0.776% and -26.9%; in assay [11] (measured here: cisplatin combination, at 5 µM), 1.99% and 20.7%; in [12] (BGB combination, concentration series, at 5 µM), 34% and 13%. Moreover, the inhibition was 3.6% (inactive) and -10.5% (inactive) in [12] (at 0.5 µM); 32.8% and 23% in [12] (cisplatin combination, concentration series, at 5 µM); 13.7% (inactive) and -16.7% (inactive) in assay [13]; 0.417% and -14% in [13] (measured here: combo with BGB IC20); 20% and -36.2% in assay [13] (measured here: combo with cisplatin IC20); -17.4% (inactive) and 8.96% (inactive) in assay [14] (at 0.5 µM). Besides, the inhibition in assay [14] (cisplatin combination, at 0.5 µM) is -38.6% and 6.07%; in assay [14] (cisplatin combination, at 5 µM), 36.8% and 59.3%; in assay [14] (measured here: BGB IC40 combination 0.05 uM, at 0.05 µM) it was -18.2% and 2.24%; in [14] (single agent, at 5 µM), -9.05% and -4.51%; in assay [15] (at 0.5 µM) it was 0.9% (inactive) and -15.3% (inactive); in assay [15] (cisplatin combo, at 5 µM) it was 44.7% and 68%. Also, the inhibition in assay [15] (measured here: BGB IC40 combination, at 0.05 µM) was 1.47% and -4.03%; in [15] (setting [20]), 30.2% and -17.9%; in [15] (single agent, at 5 µM) it was 8.81% and -20.7%; in assay [16] (at 0.5 µM), 8.8% (inactive) and -39.7% (inactive); in assay [16] (setting [18]), 5.25% and -35.7%; in assay [16] (setting [19]), 9.12% and -44.9%. Besides, the inhibition in [16] (single agent, at 0.05 µM) is -7.3% and -43.1%; in assay [16] (single agent, at 5 µM) it was 24% and -66.2%.
Consider `Cc1ccccc1N1CCCN(C(=O)CCC(C)C)CC1`, for which the z-score in assay [1] was 3.28 (active).

Usually inhibition stands for the relative decrease from the control value, in per cent.
